In all, about 25,000 sequences were measured (“ln(normalized median fluorescence intensity)”: median about 6.7, highest 2% from about 10 on). For the sample, the highest values were picked, then their nearest neighbours and some sequences at random.
Test system: PfHDP1 homeodomain (GST-tagged)
Assay: gcPBM binding intensity (ln(normalized median fluorescence intensity)); higher = stronger DNA binding
Summary of the method: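 In this array assay, P. falciparum DNA-binding domains with a GST tag, expressed in E. coli, were applied for 1 h to primer-extended double-stranded 36-bp intergenic genomic probes and negative controls on an Agilent 4 × 180k array. Bound protein was visualised with Alexa488 anti-GST antibody at 488 nm. Binding intensity is the highest Masliner-normalised natural-log median intensity across replicate spots of either probe orientation.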

Sequence | gcPBM binding intensity (ln)
ATATATTAAAAACGATGTACCCTGAACTAAAAAAAA [XGTACX_site4986] | 6.52
TATATATATATGTGCACACATAAAGATATTATTTTT [CACACA_site3733] | 10.1
TTTGAATACTGAATGGTGCAAATTGTTCTCCCCATG | 10.5
TTACAAGTAAAAGGTACACACATTATAAATACAAAT [CACACA_site4752] | 6.93
ATGTGCACATGTAGAAGTACTTTTTCTTAAAATACT [XGTACX_site8341] | 10.9
CATATAAAAATGTGCACACACACACCCATATATATT [CACACA_site1526] | 10.5
TAATTTCCTTAAGAATGTACTTACATTTTATTATTT [XGTACX_site5998] | 6.02
TTAATATTCCAGCTTTGTACATATATATATTATAAA [XGTACX_site7954] | 6.6
AACATAAATTACTTTTTACACACTAATATAAAATAC [CACACA_site8297] | 6.54
TATATATATTAGTGTGCACACTTTTTATTTTTATCC [CACACA_site8506] | 10.5
AATATATCATTATATAAACACACAATATGTTTTTTA [CACACA_site9260] | 6.22
TAATATGAATATATATGTACATACAATTTGTTATAT [XGTACX_site5815] | 6.55
AATATTTATTTTTTTGCACACATATTTTACATTTTA [CACACA_site3182] | 10.3
TTTTGTTTATGTGTGCATTATATTATATTTTTTATT [TGCATGCA_negctrl_site146] | 10.2
ATATAAAGGTTTATTAGTACACATTAGAATACTTTT [XGTACX_site4492] | 6.22
GAGTATATTTATATTGCACACAATTTTTTTATTTTT [CACACA_site2644] | 10.5
AGAATAAATATGCACACATGCATATATTTTTACACT [TGCATGCA_site893] | 10.3
AAACATAAAGAAAAAAAAAATATATATTTATTTATT [GTGCAC_negctrl_site357] | 6.33
TATATATTAAACTTTGCACACATAATTTAACTACAA [CACACA_site3440] | 10.7
ATATAAATATAGTGTGCACACACATAATATATATAT [CACACA_site8713] | 10.7
TCATATTATAAATAAATAAATAAATATATATATATA [CACACA_negctrl_site577] | 8.76
CTTTTTTTTTGATGTTGTACATATATATTATATAAT [XGTACX_site1321] | 6.9
CTTATGTGCATACCTACACACTTACATATATATATA [CACACA_site8973] | 9.47

Sequence | gcPBM binding intensity (ln)
TTATGTCATAAATGCACACATATATAAATACAGATA [CACACA_site4959] | 10.3
ATATATATATATAGTGCACACATATAAAATATATAT [CACACA_site8884] | 10.3
TATAAAATAATTAAATGTACATAATATATAAAATAT [XGTACX_site6777] | 6.69
TCTACATATTAATTATGTACGAATTATTATTAGTAA [XGTACX_site6924] | 6.03
CATATAAAAATGTGCACACACACACCGATATATATT [CACACA_site4940] | 10.8
TTTGTTCATATTATTGTGCACTTAAACGTAACAAAA [GTGCAC_site9505] | 10.1
AATTGTGCATTATATTGTACACGTGTTGTATATATT [XGTACX_site975] | 10.8
ATATGTATTTATATATGTTTGATTTTTTTTTTTTTT [TGCATGCA_negctrl_site506] | 6.23
TATACATATGTATGCACACATACATACCCATATAAT [CACACA_site5842] | 9.42
AATGTATTCTCTCATGCACACTTTCTTTAAGGGACC [CACACA_site5245] | 8.87
AATTATATTTAGTATATGCACACTTTATGTTTGTTA [CACACA_site2025] | 9.36
TATTGTCTTGTATATGCATGTAGACCAAATATGTAA [TGCATGCA_site9] | 6.42
ATATTTTTATTAGTAGTGCAATTTAGTGTATATATA [GTGCAC_site9542] | 10.1
ACTGAAAAAAGAAATACACACATTCTGGATCATATA [CACACA_site3860] | 6.47
TCTTGTTCGCCCTATTGTACAAACATATATTGTGAT [XGTACX_site2884] | 7.27
ATGTGTATATATTATTGTACATATATATATATATAT [XGTACX_site4627] | 9.24
ATATATTTATATATTGCACACAAAAAAAAAAAAAAA [CACACA_site8468] | 10.5
TTTTTTTTTATGTGCACACAAAAGATGCTTATATTT [CACACA_site2348] | 11.2
TAAAATATATTTTTCTGTACACAAAAATATATTAAA [XGTACX_site2813] | 6.24
AATAATGAAGCTTATGCACACGTTCATTATTTATAT [CACACA_site5736] | 10.6
ATAAATATTGGGTGCACACACATAATATATATATAT [CACACA_site2272] | 10.5
ATATTATATATATGTGCACACAAAAGATATATATAT [CACACA_site2125] | 10.5
TTGTATTGTATATGCACACATAGAACACTTTTTTTT [CACACA_site4133] | 8.44

Sequence | gcPBM binding intensity (ln)
AACGATATCTGTACTACACACATTATGTCATCCTAT [CACACA_site5374] | 6.81
TATATATTGATATGCACACCTATGTATTGATGTATA [CACACA_site1073] | 10
TATATAAAAAATAGGTGGTCAACTTAAATATTTTAT [XGTACX_site4495] | 6.46
AAACATTAAAATAACTCACACATTTTTCTAGTCTTC [CACACA_site4612] | 6.19
TATTAACAAAATTTTTAACACACAAAAAAAAAAAAA [CACACA_site8542] | 6.18
AAACGAGAACATAATAAATACATAAATAAATAAATA [GTGCAC_negctrl_site433] | 6.43
AATTTAATATAATGCACACATAAAAAAAAAAAAAAA [CACACA_site123] | 10.5
TCATATATCCTTATCACACATATAATAAATTCCCTT [CACACA_site4457] | 6.59
TTTTTATGGACTATGGTGCATTATATATAAATGAAA [GTGCAC_site9557] | 10.3
TTTTTTTTTCCGTGTTGTACAAAAAAAAAGATTTTG [XGTACX_site3925] | 6.21
TATTTCATTAATGTCACTTTGAAAGAAATGAAAAAA [CACACA_negctrl_site1803] | 6.44
AAAAAAATAAGGTGCACACAAAAAAAAAAAAAAAAA [CACACA_site812] | 9.95
TTAACAAATAAATGCACACATATATATAAATAATAT [CACACA_site28] | 9.43
ATATATAATAAATACACACACATGTATTTATAAATA [CACACA_site5135] | 6.8
CATATATATTTGTTCACACACACACTAATAAAAAAA [CACACA_site8787] | 6.85
TATTTTAGTAAAGGTGGTACTTTTAAGTTCATGTAT [XGTACX_site1854] | 6.23
ATTTTTTTTTGTGTATATAAATAAATAAATATATAT [GTGCAC_negctrl_site603] | 6.47
AATAAAATGGAATACGGTACACATAATCCTAAAATG [XGTACX_site926] | 6.4
AATAAATATATATACACACCCATATATATATATATA [CACACA_site2595] | 9.48
AAGTTTTCTTAAAGATGTACTTTTTAAAAATAAAAT [XGTACX_site3063] | 6.15
TTATCACATTATTGCACACACATAAAGAAAAAAATA [CACACA_site2841] | 9.63
TTACATATATTGGGGTGTACATATATTTTCCTTCAC [XGTACX_site6224] | 7.35
TACATATAAACAATAACACACACCTAGGTACATGGA [CACACA_site8178] | 6.49

Sequence | gcPBM binding intensity (ln)
AAATAAAATTTTATGTGTACGCAAAAAGTTGTAAGC [XGTACX_site8911] | 7.29
AAACGTGCGTATATGTGTACGCATATATATATATAT [XGTACX_site5252] | 9.26
TTTATTATATGCACACGTACATATAATATATATATA [XGTACX_site4108] | 10.8
ATTGAAAAACCGTTTAGTACATATCATCACGTTTGT [XGTACX_site1295] | 6.04
TTTTTTTCTTCTTTTCTCTTAAAAATATTGAATATT [CACACA_negctrl_site1762] | 6.28
GAATATAATCTGTATTGTACGAAAGTTGAACACTTG [XGTACX_site8895] | 6.3
GGCGTATGTGTATATACACACCCACGTATATATATA [CACACA_site9046] | 8.02
AAAATTAAAATATATACACACATATATATATTAAAT [CACACA_site4419] | 6.25
TTATATTATTCGTGTGTGCACGATATTTCATAATTG [GTGCAC_site9767] | 8.92
TTTTGAAGTAACAAATAAATAAATAAATATATAAAA [GTGCAC_negctrl_site517] | 6.53
TTATATGTATATATAGTGCAGAACAAAAGATTATAT [GTGCAC_site9599] | 7.69
ATCATATTTATGTTGGTGCATTATGCATGGATTTTA [GTGCAC_site9795] | 10.8
TATATATAATATTATACACACATATCTGCATAATAT [CACACA_site4202] | 7.05
TTTCACATATATATGGTGCATATTTTATGTGTAAAT [GTGCAC_site9937] | 9.91
GTTTTATTTATTTCATGTACACAAAAAAGGTTTTAA [XGTACX_site6525] | 6.97
TAAATAATAATAAATGTGCACAGGTATTAACAAAAA [GTGCAC_site9988] | 10.6
ATCTGTACAGTTTTTGCACACATATAAATAAAAAAA [CACACA_site9198] | 10.7
ATATTATATAAATACACACACACATGCATGCACATA [CACACA_site4236] | 10.3
TTAACTTTTTTATATGCACACATAAACAAGGATATA [CACACA_site8932] | 10.1
AATTTTTTATATGTCACACATTTGTTATTATTATTA [CACACA_site4197] | 6.51
ATAATAAAAAAAAATGCACACATATATATATATATA [CACACA_site8766] | 9.5
ATTGTATGCACGTCTGCACACTTTTTTTTTTTTTTT [CACACA_site2082] | 11

— the supplement of paper PMC11417369
